# Measured values: PubChem BioAssay AID1508602 (The Scripps Research Institute Molecular Screening Center, 2020)
# “And” between values parts separate entries of the source, which are not always exact repeats. Equal entries are not always repeated. About 6,800 (1%) of roughly 650,000 compounds were called active. No stated cut-off is given here; in the data, active means activation above about 4.9%; inactive means the rest. Only a selection was taken, and actives are over-represented in it overall. The source holds several records for some structures; these can differ, active in one and inactive in another.
# Biological target: G-protein coupled receptor 151 (Homo sapiens) (UniProt Q8TDV0)
# Sequence (Q8TDV0 whole entry, looked up): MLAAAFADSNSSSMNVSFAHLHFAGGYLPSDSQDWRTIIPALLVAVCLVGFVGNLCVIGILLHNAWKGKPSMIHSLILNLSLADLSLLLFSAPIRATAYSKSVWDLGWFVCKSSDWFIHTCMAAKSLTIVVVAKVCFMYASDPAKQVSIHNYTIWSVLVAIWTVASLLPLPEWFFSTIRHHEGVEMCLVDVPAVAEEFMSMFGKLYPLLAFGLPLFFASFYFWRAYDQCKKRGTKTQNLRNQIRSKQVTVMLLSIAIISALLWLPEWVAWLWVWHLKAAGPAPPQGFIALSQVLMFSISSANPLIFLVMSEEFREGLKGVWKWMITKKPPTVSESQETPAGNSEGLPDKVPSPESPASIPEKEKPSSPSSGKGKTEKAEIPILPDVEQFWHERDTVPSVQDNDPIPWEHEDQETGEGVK
# Assay: activates the human receptor GPR151, primary screen, cell-based, PathHunter beta-arrestin, luminescence (AID 1508602);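 further: 0% = median of compound wells and 100% = cells with positive control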
# Settings: PathHunter beta-arrestin GPR151 cells, at 11.2 µM, stronger effect = higher value
row,Compound,activation
1,NC1=NC(=O)/C(=C/c2ccccc2C(F)(F)F)S1,-0.392% (inactive)
2,Cc1ccc(NC(=O)C2(C)CC3c4ccccc4C2c2ccccc23)cc1C (stereo unspecified),-0.659% (inactive)
3,c1ccc(NCc2cccc3ccccc23)nc1,5.45% (active)
4,Cc1ccc(S(=O)(=O)C2(C(=O)Nc3ccc([N+](=O)[O-])cn3)CC2)cc1,0.544% (inactive)
5,CC(C)(C)C1(O)CCN2C[C@H]3c4ccccc4CCc4cccc(c43)[C@@H]2C1 (stereo partly specified),7.83% (active) and 3.25% (inactive)
6,CCOC(=O)c1ccc2nc(NC(=O)CSc3nc4ccccc4[nH]3)sc2c1,7.06% (active)
7,CCC(CC)NCc1cc(OC)c(OC)cc1Br,0.484% (inactive)
8,CCCNc1nc(N2CCOCC2)nc2cc(OC)c(OC)cc12,-0.145% (inactive)
9,COc1ccc(CCNc2ncnc3c2nc(Nc2cccc(N(C)C)c2)n3C(C)C)cc1,-3.07% (inactive)
10,COc1ccc(NC(=O)Cn2nnc(-c3ccccc3NC(=O)c3cccc(C)c3)n2)cc1,-0.639% (inactive)
11,CC(C)c1nc(CNC(=O)Cn2nnnc2CN2C[C@@H](C)O[C@@H](C)C2)cs1,0.432% (inactive)
12,O=S(=O)(c1cccs1)N1CCc2nc(-c3cccnc3)nc(N3CCCCC3)c2C1,0.747% (inactive)
13,COc1cccc(C(=O)NC(=S)Nc2ccccc2OC)c1,-0.111% (inactive)
14,CN1CC(=O)N2CCN(C(=O)OCc3ccccc3)C[C@@H]2C1=O,5.14% (active)
15,Cc1cc(Nc2ccc(F)cc2)n2cnnc2n1,9.65% (active)
16,c1ccc(CNc2nc(Nc3ccc(N4CCOCC4)cc3)nc3c2ncn3-c2ccccc2)cc1,1.12% (inactive)
17,Cc1[nH]c2ccccc2c1/C=N/NC(=O)/C(=C/c1ccccc1O)NC(=O)c1ccccc1,-5.34% (inactive)
18,COC(=O)C1(C)NC(c2ccc(C)cc2)C2C(=O)N(c3ccc(C)cc3)C(=O)C21 (stereo unspecified),-0.33% (inactive)
19,COc1ccc(OC)c(NC(=O)Cn2c(=O)n(Cc3ccccc3)c(=O)c3ccccc32)c1,-0.558% (inactive)
20,O=C(Cc1ccccc1)N1CCCc2ccccc21,0.472% (inactive)
21,O=C(N/N=C/c1cc(Cl)ccc1O)c1cc(-c2ccccc2)n[nH]1,5.58% (active)
22,Cc1cc(C)cc(OCC(=O)NNC(=O)c2cccc(Cl)c2)c1,0.56% (inactive)
23,CC(C)n1c(Nc2ccc3ncccc3c2)nc2c(NC3CC3)ncnc21,7.49% (active)

row,Compound,activation
1,NC(C(=O)N1CCN(C(=O)Nc2ccc3[nH]ncc3c2)CC1)c1cccc(Br)c1 (stereo unspecified),-1.09% (inactive)
2,CC1=C(C(N)=O)C(c2ccc(F)cc2)n2nc(CCCO)nc2N1 (stereo unspecified),0.25% (inactive)
3,CCCOC(=O)C1=C(C)NC(=O)NC1c1ccccc1 (stereo unspecified),-1.76% (inactive)
4,CCCN1CCC(N2CCN(c3cccc(Cl)c3)CC2)CC1,-0.685% (inactive)
5,COC(=O)c1sccc1N/N=C/c1ccccn1,-4.95% (inactive)
6,CC(=O)c1c(C)[nH]c(C(=O)Nc2cc(S(=O)(=O)N(C)C)ccc2C)c1C,0.871% (inactive)
7,CN(C)c1cccc(Nc2cc(C(=O)Nc3ccc(N4CCOCC4)cc3)ccn2)c1,5.03% (active)
8,CCOc1ccc2c(c1)=C/C(=C\c1[nH]c(=S)[nH]c1O)C(=O)N=2,-0.225% (inactive)
9,COc1ccc(NC(=O)CCN2CCN(C=O)CC2)cc1,-1.28% (inactive)
10,CC(CO)(CO)NC(=S)NC(=O)c1ccccc1,-2.1% (inactive)
11,COc1cccc(-c2nc3nc(C)c(CCC(=O)NC4CCCC4)c(C)n3n2)c1,0.324% (inactive)
12,O/N=C(\C(=N\O)c1ccccc1)c1ccccc1,-0.0395% (inactive)
13,COCCNc1nc2nonc2nc1N1CCCC1c1nccs1 (stereo unspecified),1.38% (inactive)
14,O=C1NC(=O)c2cc(N3C(=O)c4cccc([N+](=O)[O-])c4C3=O)ccc21,-0.912% (inactive)
15,COc1ccc(-c2cc(C(=O)Nc3cc(Cl)ccc3O)no2)cc1OC,0.999% (inactive)
16,CCOc1ccc(NC(=O)COc2cccc(C)c2C)cc1,5.81% (active)
17,COC(=O)/C=C1/C(=O)Nc2ccccc21,-0.452% (inactive)
18,COc1cc(C2C(C#N)=C(N)Oc3c2c(C)nn3-c2ccccc2)ccc1OCC#N (stereo unspecified),0.152% (inactive)
19,Nc1cc(=O)nc(SCC(=O)Nc2nccs2)n1-c1ccc(F)cc1,5.12% (active)
20,COc1ccc2cc(C#N)c(SC)nc2c1,0.673% (inactive)
21,Cc1csc(COc2ccc(C(=O)NCc3cccs3)cc2)n1,-2.02% (inactive)
22,COCCNC(=O)CSc1nccn1Cc1ccco1,4.92% (active)
23,COCCn1c(C)cc(C(=O)CSc2nnc3scc(-c4ccc(C)cc4)n23)c1C,1.12% (inactive)

row,Compound,activation
1,CCN(CC)CCNS(=O)(=O)c1ccc(Br)c(C)c1,0.131% (inactive)
2,CCOC(=O)C(=O)NCC1COc2ccccc2O1 (stereo unspecified),0.866% (inactive)
3,COc1ccc(C(=O)NCC(=O)O)cc1[N+](=O)[O-],-1.88% (inactive)
4,NC(=O)C1CCN(C(=O)c2ccc(-c3ccccc3)cc2)CC1,5.25% (active)
5,COc1ccc([N+](=O)[O-])cc1N1C(=O)c2ccc(-c3nc4ccccc4c(=O)o3)cc2C1=O,2.31% (inactive)
6,CCOC(=O)C1=CN(Cc2ccc(Cl)cc2)C=C(C(=O)OCC)C1c1cc(Br)c(O)c(OC)c1,3.19% (inactive)
7,O=C(CN(c1cccc([N+](=O)[O-])c1)S(=O)(=O)c1ccccc1)N1CCOCC1,0.197% (inactive)
8,COC(=O)CCCNC(=O)CC1C(=O)NCCN1Cc1ccc2ccccc2c1 (stereo unspecified),-0.306% (inactive)
9,CCOC(=O)c1cccc(Nc2c(-c3ccccc3)c(=O)c2=O)c1,-1.39% (inactive)
10,CCOC(=O)C1=C(C)OC(N)=C(C#N)C1c1ccc2c(c1)OCO2 (stereo unspecified),0.198% (inactive)
11,COC(=O)CSc1nc2sc3c(c2c(=O)n1C1CCCCC1)CC(C)(C)OC3,-0.897% (inactive)
12,OCCC1CN(Cc2ccc3cc(F)ccc3n2)CCN1C1CCCC1 (stereo unspecified),9.5% (active)
13,COC(=O)c1ccc(-c2cnc3ccc(NCCCO)nn23)cc1,0.0841% (inactive)
14,CCOC(=O)c1c(C)oc2c(Br)cc3oc(=O)c(C(=O)CC)cc3c12,-0.749% (inactive)
15,CC1=C(C(=O)Nc2ccc(Cl)cc2)C(c2ccc([N+](=O)[O-])cc2)n2nnnc2N1 (stereo unspecified),0.405% (inactive)
16,O=C(C1CCN(S(=O)(=O)Cc2ccccc2)CC1)N1CCCc2ccccc21,8.15% (active)
17,CC1CCC(NS(=O)(=O)c2ccc3c(c2)oc(=O)n3C)CC1 (stereo unspecified),0.208% (inactive)
18,COc1ccc(-c2cnn3ccc(Nc4ccc(O)cc4)nc23)c(OC)c1,-0.387% (inactive)
19,O=C(c1cc(=O)oc2cc(OCc3ccccc3)ccc12)N1CCN(c2ccccn2)CC1,-0.0035% (inactive)
20,CCCCNc1nc2c(c(=O)[nH]c(=O)n2C)n1CC(O)COC(C)C (stereo unspecified),0.097% (inactive)
21,Cc1ccccc1NC(=O)CSc1nnc(NC(=O)CCc2ccccc2)s1,-0.763% (inactive)
22,O=C(Cn1c(=O)n(Cc2cccs2)c(=O)c2cccnc21)Nc1ccc(F)cc1,5.75% (active)
23,CCOC(=O)c1sc(NC(=O)CSc2nnc(-c3ccccc3)o2)c(C#N)c1C,-0.17% (inactive)

row,Compound,activation
1,c1ccc(CSc2ncnc3sc4c(c23)CCCC4)cc1,3.13% (inactive)
2,Cc1cccc(-n2nc3c(c2NC(=O)CCC2CCCCC2)CS(=O)(=O)C3)c1C,5.19% (active)
3,CCCSc1[nH]c(=O)c(C(=O)O)cc1C#N,-0.367% (inactive)
4,O=C(Nc1ccc(NC(=O)c2cccnc2Cl)cc1)c1ccco1,0.162% (inactive)
5,CCOC(=O)c1cc[n+](CC(=O)c2ccc(NC(=O)c3ccccc3)cc2)cc1,-2.71% (inactive)
6,O=C(O)c1c(CNC2CCCCC2)c2ccccc2n1Cc1ccc(Cl)cc1,-0.235% (inactive)
7,COc1cccc(/C=N/NC(=O)CSc2nc(C)cc(C)n2)c1OC,1.66% (inactive)
8,COC(=O)Cc1ccc(NC(=S)N2CCC(C(N)=O)CC2)cc1,-0.283% (inactive)
9,COCCNC(=O)c1cc2c(=O)n3ccccc3nc2n(CCc2ccccc2)c1=N,4.99% (active)
10,COc1ccc(N2CCN(C(CNS(=O)(=O)c3c(C)cc(C)cc3C)c3cccnc3)CC2)cc1 (stereo unspecified),0.0567% (inactive)
11,COC(=O)c1cnn2c1NCN(Cc1ccccc1Cl)C2,0.44% (inactive)
12,O=C(CCS(=O)(=O)c1cccc2nsnc12)N1CCCCCC1,-0.702% (inactive)
13,CC12CCC(C(=O)NC3CCCCC3)(OC1=O)C2(C)C (stereo unspecified),4.96% (active)
14,CC(C(=O)NC1CCCC1)n1c2ccccc2c2cn[nH]c(=O)c21 (stereo unspecified),0.687% (inactive)
15,CC(=O)OCC#CCSc1nc2ccccc2o1,-0.909% (inactive)
16,COc1cc(Nc2ccnc(Nc3ccncc3)n2)cc(OC)c1OC,1.57% (inactive)
17,CC1=NN(c2cccc(Cl)c2)C(=O)/C1=C/c1ccc(-c2ccc(F)cc2)o1,1.46% (inactive)
18,C=CCn1c(SCC(=O)Nc2nc(C)cs2)nnc1C(C)NC(=O)c1cccs1 (stereo unspecified),0.0682% (inactive)
19,CCCCc1ccc2c(N)c(C(=O)Nc3ccc(C(=O)O)cc3)sc2n1,-1.27% (inactive)
20,CSC1=C(C#N)C(c2ccc(Cl)cc2Cl)CC(=O)N1 (stereo unspecified),-1.96% (inactive)
21,O=C(CCN(Cc1ccc(Cl)cc1)S(=O)(=O)c1ccc(Br)cc1)NO,0.218% (inactive)
22,FC(F)(F)c1ccc(Cn2cnc3c(NCc4cccc(C(F)(F)F)c4)nc(Nc4ccc(N5CCOCC5)cc4)nc32)cc1,5.04% (active)
